# Measured values published in paper PMC7862700, “An all-to-all approach to the identification of sequence-specific readers for epigenetic DNA modifications on cytosine”.
# Tests used:
# Assay in all cases: DAPPL (digital affinity profiling via proximity ligation, sequencing); 10 mM Tris-HCl pH 7.5, 50 mM NaCl, 1 mM DTT, 4% glycerol, room temperature, 30 min; GST-TFs on glutathione beads, 16-mer random dsDNA library, 0.1% formaldehyde crosslink after washing; high values mean tight binding
# FLI1 = target: T1, FLI1 (Homo sapiens, UniProt Q01543 1-452); conditions: protein: recombinant; tags: N-terminal GST; dsDNA, one strand shown
# T1 sequence: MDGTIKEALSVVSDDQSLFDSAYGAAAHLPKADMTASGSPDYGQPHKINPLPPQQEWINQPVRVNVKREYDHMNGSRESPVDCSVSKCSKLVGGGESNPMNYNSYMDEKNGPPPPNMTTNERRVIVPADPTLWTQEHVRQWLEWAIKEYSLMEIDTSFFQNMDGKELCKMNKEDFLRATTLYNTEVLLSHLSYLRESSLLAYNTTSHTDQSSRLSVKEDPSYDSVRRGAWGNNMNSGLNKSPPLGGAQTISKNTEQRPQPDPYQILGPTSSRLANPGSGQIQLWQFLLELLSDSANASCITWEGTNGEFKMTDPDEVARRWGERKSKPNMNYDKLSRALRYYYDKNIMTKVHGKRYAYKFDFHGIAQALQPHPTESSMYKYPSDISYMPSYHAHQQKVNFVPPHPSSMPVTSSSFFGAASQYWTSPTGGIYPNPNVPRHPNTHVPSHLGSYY
# Summary of the method: (§1)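 Yeast served to express human transcription factors as GST fusions, which were then captured on glutathione beads and labelled with DNA barcodes. Pooled with a tag-only sample, they were incubated with 200 nmole of a 16-mer random double-stranded DNA library for 30 min at room temperature in Tris/NaCl/DTT/glycerol buffer, washed, crosslinked with 0.1% formaldehyde, ligated by proximity, amplified by PCR and sequenced. Dividing each hexamer's read frequency for a factor by its frequency for the tag-only sample gives the binding signal.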
# ELK1 = target: T2, ELK1 (Homo sapiens, UniProt P19419 1-428); conditions: protein: recombinant; tags: N-terminal GST; dsDNA, one strand shown
# T2 sequence: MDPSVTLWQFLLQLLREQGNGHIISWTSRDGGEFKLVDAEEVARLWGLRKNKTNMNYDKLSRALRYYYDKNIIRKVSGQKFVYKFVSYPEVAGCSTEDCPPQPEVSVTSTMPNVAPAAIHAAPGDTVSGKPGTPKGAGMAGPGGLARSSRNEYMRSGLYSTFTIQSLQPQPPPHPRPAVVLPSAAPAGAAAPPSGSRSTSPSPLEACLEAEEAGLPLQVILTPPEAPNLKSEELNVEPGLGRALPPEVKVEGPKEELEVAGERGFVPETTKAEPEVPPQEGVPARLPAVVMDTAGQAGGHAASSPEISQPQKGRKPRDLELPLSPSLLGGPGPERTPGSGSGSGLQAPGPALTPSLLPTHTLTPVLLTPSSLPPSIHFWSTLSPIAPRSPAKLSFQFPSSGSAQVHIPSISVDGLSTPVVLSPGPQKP
# Summary of the method: as §1
# GABPA = target: T3, GABPA (Homo sapiens, UniProt Q06546 1-454); conditions: protein: recombinant; tags: N-terminal GST; dsDNA, one strand shown
# T3 sequence: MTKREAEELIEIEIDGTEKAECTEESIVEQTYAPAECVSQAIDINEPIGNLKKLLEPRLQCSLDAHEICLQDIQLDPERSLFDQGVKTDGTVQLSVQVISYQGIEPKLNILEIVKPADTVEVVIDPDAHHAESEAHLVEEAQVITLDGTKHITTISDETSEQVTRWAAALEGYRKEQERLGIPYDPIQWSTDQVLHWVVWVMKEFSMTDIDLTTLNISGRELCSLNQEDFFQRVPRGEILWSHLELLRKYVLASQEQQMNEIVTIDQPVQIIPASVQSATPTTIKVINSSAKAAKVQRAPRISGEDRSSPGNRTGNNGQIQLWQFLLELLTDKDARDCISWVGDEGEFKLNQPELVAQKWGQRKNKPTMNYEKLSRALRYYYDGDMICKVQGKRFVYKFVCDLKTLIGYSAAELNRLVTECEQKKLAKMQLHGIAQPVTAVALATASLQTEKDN
# Summary of the method: as §1
# ERG = target: T4, ERG (Homo sapiens, UniProt P11308 1-479); conditions: protein: recombinant; tags: N-terminal GST; dsDNA, one strand shown
# T4 sequence: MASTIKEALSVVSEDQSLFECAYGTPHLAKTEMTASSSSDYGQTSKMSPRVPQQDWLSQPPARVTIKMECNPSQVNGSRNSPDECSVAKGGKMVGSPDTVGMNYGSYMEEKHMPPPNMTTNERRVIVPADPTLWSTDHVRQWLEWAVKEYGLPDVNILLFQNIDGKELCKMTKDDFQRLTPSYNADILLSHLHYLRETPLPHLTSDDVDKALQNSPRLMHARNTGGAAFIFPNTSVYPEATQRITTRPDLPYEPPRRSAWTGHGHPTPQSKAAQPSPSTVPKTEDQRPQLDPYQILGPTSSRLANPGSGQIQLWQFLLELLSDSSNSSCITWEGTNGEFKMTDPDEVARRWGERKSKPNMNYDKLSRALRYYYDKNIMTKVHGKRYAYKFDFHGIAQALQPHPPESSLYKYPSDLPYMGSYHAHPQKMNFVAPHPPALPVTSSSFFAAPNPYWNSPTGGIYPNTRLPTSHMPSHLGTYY
# Summary of the method: as §1
# ELF1 = ELF1 (Homo sapiens, UniProt P32519 1-619); conditions: protein: recombinant; tags: N-terminal GST; dsDNA, one strand shown
# Summary of the method: as §1
# EHF = target: T5, EHF (Homo sapiens, UniProt Q9NZC4 1-300); conditions: protein: recombinant; tags: N-terminal GST; dsDNA, one strand shown
# T5 sequence: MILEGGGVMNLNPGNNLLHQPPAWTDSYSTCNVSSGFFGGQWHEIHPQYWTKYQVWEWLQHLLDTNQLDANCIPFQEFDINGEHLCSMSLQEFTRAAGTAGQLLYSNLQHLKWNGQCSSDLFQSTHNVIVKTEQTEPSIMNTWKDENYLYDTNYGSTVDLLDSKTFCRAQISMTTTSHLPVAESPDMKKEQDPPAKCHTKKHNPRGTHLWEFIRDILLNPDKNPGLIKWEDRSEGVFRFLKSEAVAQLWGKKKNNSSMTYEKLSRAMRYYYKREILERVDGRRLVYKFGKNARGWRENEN
# Summary of the method: as §1
# SPI1 = SPI1 (Homo sapiens, UniProt P17947 1-270); conditions: protein: recombinant; tags: N-terminal GST; dsDNA, one strand shown
# Summary of the method: as §1
# SPIB = SPIB (Homo sapiens, UniProt Q01892 1-262); conditions: protein: recombinant; tags: N-terminal GST; dsDNA, one strand shown
# Summary of the method: as §1
# ELK3 = target: T6, ELK3 (Homo sapiens, UniProt P41970 1-407); conditions: protein: recombinant; tags: N-terminal GST; dsDNA, one strand shown
# T6 sequence: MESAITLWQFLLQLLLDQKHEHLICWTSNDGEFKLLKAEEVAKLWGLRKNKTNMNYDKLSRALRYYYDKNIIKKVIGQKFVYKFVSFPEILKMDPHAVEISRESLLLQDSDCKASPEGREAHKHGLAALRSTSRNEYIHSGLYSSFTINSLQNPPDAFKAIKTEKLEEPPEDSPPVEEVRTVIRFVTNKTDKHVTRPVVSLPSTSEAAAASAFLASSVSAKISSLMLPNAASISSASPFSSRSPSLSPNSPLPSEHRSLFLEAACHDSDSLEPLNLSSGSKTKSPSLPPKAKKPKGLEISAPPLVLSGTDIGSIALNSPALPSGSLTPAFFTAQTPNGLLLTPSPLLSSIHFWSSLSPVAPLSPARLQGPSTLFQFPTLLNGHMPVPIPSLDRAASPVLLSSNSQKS
# Summary of the method: as §1
# FEV = target: T7, FEV (Homo sapiens, UniProt Q99581 1-238); conditions: protein: recombinant; tags: N-terminal GST; dsDNA, one strand shown
# T7 sequence: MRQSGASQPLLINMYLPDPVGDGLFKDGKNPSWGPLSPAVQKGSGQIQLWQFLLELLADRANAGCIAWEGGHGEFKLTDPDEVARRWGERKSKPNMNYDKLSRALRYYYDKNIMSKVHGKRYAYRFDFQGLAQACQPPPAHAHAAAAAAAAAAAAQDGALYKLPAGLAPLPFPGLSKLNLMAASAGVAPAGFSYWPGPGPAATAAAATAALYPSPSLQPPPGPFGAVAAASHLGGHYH
# Summary of the method: as §1
# ETV5 = ETV5 (Homo sapiens, UniProt P41161 1-510); conditions: protein: recombinant; tags: N-terminal GST; dsDNA, one strand shown
# Summary of the method: as §1
# HSF1 = HSF1 (Homo sapiens, UniProt Q00613 1-529); conditions: protein: recombinant; tags: N-terminal GST; chain copies: 3; dsDNA, one strand shown
# Summary of the method: as §1
# SPIC = target: T8, SPIC (Homo sapiens, UniProt Q8N5J4 1-248); conditions: protein: recombinant; tags: N-terminal GST; dsDNA, one strand shown
# T8 sequence: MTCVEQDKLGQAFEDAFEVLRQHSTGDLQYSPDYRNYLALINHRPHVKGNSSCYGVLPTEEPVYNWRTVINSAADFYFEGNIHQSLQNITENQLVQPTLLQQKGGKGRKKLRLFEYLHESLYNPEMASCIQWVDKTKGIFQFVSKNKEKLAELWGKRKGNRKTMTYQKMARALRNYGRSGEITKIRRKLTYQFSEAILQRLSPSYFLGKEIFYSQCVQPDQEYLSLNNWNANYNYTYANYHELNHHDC
# Summary of the method: as §1
# ELF4 = ELF4 (Homo sapiens, UniProt Q99607 1-663); conditions: protein: recombinant; tags: N-terminal GST; dsDNA, one strand shown
# Summary of the method: as §1
# ELK4 = target: T9, ELK4 (Homo sapiens, UniProt P28324-2 1-405); conditions: protein: recombinant; tags: N-terminal GST; dsDNA, one strand shown
# T9 sequence: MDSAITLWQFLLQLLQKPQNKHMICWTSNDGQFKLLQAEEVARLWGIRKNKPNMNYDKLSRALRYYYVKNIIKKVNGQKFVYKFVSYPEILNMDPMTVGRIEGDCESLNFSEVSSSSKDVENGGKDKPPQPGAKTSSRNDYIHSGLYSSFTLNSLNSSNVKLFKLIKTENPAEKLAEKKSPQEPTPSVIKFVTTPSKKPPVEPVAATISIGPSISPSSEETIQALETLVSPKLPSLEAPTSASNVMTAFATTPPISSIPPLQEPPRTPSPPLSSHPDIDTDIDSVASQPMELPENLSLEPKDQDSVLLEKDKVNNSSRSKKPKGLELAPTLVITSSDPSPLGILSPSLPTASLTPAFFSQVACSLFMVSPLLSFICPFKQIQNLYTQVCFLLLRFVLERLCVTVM
# Summary of the method: as §1
# ETV2 = target: T10, ETV2 (Homo sapiens, UniProt O00321 1-342); conditions: protein: recombinant; tags: N-terminal GST; dsDNA, one strand shown
# T10 sequence: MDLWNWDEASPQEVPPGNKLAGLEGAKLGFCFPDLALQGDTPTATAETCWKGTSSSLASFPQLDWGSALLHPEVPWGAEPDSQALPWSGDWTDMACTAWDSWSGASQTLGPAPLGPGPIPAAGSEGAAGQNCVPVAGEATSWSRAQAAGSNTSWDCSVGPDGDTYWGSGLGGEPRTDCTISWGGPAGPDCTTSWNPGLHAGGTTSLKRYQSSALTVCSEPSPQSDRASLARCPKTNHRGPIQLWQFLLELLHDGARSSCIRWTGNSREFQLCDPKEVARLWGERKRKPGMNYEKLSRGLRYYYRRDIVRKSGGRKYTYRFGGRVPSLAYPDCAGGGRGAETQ
# Summary of the method: as §1
# ELF3 = target: T11, ELF3 (Homo sapiens, UniProt P78545 1-371); conditions: protein: recombinant; tags: N-terminal GST; dsDNA, one strand shown
# T11 sequence: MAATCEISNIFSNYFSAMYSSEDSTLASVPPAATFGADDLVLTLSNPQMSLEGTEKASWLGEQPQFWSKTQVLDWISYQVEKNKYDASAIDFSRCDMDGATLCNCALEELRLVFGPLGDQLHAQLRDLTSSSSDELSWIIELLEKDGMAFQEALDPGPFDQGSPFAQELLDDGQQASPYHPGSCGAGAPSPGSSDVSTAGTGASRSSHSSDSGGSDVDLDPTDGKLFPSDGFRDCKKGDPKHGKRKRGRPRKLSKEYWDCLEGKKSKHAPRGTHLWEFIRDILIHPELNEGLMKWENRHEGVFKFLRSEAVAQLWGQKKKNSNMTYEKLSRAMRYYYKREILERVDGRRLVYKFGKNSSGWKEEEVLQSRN
# Summary of the method: as §1
# CRX = CRX (Homo sapiens, UniProt O43186 1-299); conditions: protein: recombinant; tags: N-terminal GST; dsDNA, one strand shown
# Summary of the method: as §1
# ETV1 = ETV1 (Homo sapiens, UniProt P50549 1-477); conditions: protein: recombinant; tags: N-terminal GST; dsDNA, one strand shown
# Summary of the method: as §1
# Sequence of ELF4 (Q99607 whole entry): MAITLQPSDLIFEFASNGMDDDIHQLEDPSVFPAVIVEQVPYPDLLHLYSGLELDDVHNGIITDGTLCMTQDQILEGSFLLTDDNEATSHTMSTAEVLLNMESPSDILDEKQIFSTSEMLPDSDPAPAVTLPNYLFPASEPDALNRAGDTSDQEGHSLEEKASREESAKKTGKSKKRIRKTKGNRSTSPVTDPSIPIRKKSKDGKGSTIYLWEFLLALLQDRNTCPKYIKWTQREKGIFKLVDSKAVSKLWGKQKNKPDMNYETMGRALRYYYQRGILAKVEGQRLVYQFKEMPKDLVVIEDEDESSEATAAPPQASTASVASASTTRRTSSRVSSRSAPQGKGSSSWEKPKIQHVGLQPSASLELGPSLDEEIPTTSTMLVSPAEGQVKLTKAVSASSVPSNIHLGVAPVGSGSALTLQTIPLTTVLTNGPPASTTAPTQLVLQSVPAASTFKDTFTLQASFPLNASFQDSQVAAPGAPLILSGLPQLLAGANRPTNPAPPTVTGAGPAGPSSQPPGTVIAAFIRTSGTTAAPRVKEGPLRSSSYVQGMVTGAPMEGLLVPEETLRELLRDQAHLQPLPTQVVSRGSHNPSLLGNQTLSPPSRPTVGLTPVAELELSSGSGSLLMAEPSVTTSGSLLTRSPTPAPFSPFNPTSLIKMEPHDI
# Sequence of ELF1 (P32519 whole entry): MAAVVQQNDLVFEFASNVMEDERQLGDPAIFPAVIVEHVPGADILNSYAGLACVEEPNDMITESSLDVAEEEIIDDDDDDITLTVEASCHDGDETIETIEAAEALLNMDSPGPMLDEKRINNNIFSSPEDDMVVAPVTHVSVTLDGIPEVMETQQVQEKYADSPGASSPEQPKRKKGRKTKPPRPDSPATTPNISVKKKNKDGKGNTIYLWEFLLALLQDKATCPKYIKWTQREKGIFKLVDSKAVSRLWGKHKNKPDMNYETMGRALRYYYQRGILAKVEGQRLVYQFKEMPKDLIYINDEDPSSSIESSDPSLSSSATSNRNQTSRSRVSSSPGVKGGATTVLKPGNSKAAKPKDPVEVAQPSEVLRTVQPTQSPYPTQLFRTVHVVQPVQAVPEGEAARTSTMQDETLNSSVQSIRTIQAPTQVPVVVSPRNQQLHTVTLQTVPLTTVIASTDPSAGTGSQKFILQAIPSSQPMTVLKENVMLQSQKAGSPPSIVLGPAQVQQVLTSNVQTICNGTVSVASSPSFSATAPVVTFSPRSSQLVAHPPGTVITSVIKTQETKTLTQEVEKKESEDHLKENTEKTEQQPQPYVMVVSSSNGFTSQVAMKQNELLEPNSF
# Sequence of CRX (O43186 whole entry): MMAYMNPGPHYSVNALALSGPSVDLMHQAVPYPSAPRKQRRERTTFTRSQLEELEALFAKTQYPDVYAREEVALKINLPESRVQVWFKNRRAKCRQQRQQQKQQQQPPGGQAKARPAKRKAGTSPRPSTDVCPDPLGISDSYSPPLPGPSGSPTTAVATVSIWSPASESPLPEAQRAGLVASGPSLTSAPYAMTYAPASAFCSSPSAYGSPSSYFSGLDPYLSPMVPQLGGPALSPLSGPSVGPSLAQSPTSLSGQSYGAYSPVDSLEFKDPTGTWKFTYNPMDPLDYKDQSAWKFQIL
# Sequence of ETV1 (P50549 whole entry): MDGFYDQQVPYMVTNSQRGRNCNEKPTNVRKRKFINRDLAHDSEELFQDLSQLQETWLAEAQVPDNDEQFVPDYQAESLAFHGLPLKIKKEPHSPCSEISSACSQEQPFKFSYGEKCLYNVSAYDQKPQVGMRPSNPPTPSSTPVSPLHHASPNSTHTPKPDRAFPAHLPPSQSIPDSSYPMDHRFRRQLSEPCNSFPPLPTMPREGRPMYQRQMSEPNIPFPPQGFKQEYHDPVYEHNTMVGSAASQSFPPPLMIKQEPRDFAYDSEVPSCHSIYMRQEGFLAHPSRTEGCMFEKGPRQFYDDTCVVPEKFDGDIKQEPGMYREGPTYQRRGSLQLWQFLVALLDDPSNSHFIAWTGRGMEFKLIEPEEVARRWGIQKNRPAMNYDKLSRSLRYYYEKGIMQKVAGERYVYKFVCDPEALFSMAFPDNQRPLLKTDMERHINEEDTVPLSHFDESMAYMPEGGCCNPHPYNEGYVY
# Sequence of ETV5 (P41161 whole entry): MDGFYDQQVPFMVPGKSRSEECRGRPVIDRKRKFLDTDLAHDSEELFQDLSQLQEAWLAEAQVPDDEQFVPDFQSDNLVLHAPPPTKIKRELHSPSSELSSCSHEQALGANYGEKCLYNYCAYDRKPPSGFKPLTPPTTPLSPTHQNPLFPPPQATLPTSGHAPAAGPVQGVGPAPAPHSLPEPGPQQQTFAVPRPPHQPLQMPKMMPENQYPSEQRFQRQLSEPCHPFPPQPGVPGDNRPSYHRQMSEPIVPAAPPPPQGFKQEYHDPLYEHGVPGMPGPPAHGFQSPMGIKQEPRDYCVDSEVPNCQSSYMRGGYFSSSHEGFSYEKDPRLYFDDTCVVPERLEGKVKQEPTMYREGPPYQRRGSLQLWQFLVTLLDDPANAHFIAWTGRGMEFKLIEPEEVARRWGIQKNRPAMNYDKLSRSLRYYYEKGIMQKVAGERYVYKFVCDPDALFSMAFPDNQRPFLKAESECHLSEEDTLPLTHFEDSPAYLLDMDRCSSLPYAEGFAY
# Sequence of SPIB (Q01892 whole entry): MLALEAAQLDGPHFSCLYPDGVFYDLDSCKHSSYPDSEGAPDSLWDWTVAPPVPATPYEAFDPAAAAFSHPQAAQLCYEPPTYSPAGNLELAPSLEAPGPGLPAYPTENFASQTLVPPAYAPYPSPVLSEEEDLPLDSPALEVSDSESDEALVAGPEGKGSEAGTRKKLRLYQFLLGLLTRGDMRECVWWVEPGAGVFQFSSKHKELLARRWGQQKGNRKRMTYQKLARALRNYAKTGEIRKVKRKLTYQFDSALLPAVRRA
# Sequence of HSF1 (Q00613 whole entry): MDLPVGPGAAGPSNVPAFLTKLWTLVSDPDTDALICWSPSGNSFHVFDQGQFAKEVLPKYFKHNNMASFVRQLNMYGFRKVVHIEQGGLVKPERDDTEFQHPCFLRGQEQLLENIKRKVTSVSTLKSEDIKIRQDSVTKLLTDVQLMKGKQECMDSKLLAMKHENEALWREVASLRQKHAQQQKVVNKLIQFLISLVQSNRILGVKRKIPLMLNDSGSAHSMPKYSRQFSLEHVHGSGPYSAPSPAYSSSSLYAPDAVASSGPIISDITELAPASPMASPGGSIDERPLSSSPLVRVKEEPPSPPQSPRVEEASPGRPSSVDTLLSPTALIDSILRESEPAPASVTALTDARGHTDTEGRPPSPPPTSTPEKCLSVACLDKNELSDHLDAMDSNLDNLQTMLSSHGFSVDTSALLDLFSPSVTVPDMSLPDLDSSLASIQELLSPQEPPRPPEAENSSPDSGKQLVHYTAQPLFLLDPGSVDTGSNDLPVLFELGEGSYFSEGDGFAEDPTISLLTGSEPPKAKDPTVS
sequence,measurement,setting,value
CCCGAT,binding signal,FLI1,"1.29 fold enrichment (6-mer frequency, TF over GST control)"
same,binding signal,ELK1,"1.17 fold enrichment (6-mer frequency, TF over GST control)"
same,binding signal,GABPA,"1.1 fold enrichment (6-mer frequency, TF over GST control)"
same,binding signal,ERG,"1.14 fold enrichment (6-mer frequency, TF over GST control)"
same,binding signal,ELF1,"1.16 fold enrichment (6-mer frequency, TF over GST control)"
same,binding signal,EHF,"1.22 fold enrichment (6-mer frequency, TF over GST control)"
same,binding signal,SPI1,"1.16 fold enrichment (6-mer frequency, TF over GST control)"
same,binding signal,SPIB,"1.26 fold enrichment (6-mer frequency, TF over GST control)"
same,binding signal,ELK3,"1.06 fold enrichment (6-mer frequency, TF over GST control)"
same,binding signal,FEV,"1.27 fold enrichment (6-mer frequency, TF over GST control)"
same,binding signal,ETV5,"1.2 fold enrichment (6-mer frequency, TF over GST control)"
same,binding signal,HSF1,"1.38 fold enrichment (6-mer frequency, TF over GST control)"
same,binding signal,SPIC,"1.29 fold enrichment (6-mer frequency, TF over GST control)"
same,binding signal,ELF4,"1.23 fold enrichment (6-mer frequency, TF over GST control)"
same,binding signal,ELK4,"1.11 fold enrichment (6-mer frequency, TF over GST control)"
same,binding signal,ETV2,"1.02 fold enrichment (6-mer frequency, TF over GST control)"
same,binding signal,ELF3,"1.2 fold enrichment (6-mer frequency, TF over GST control)"
same,binding signal,CRX,"1.37 fold enrichment (6-mer frequency, TF over GST control)"
same,binding signal,ETV1,"1.08 fold enrichment (6-mer frequency, TF over GST control)"
